According to PubChem BioAssay (NCI):
The panel holds about 83,000 compounds, 20% with a hit somewhere; the sample as a whole holds those more often.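 Assay: single dose, 48 h. Readout: percent growth (0 = no net growth; negative = cell death). Active: <10.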 Unmarked numbers belong to inactive results. Active and inactive are the calls of the source.

These molecules were tested on SK-MEL-5 melanoma (assay: NCI-60 one-dose screen, 48 h (100 = growth as untreated, 0 = no growth, -100 = all killed)). Settings: 10 µM unless noted.
Molecule `CN(C)Cc1ccccn1` has a growth of 101%. `CCNCC(C)(C)O` showed a growth of 97.3%. Molecule `CCOS(=O)(=O)c1ccc([N+](=O)[O-])cc1` has a growth of 102%. For `CCCCCCCCCCCCSC1=C(Cl)C(=O)C(OC)=C(OC)C1=O`, the growth was -37.6% (active). Molecule `CN(C(=S)S(=O)(=O)C12CC3CC(CC(C3)C1)C2)c1ccccc1` has a growth of 101%. For `N#Cc1ccc2nc[nH]c2c1`, the growth was 102%. For `CCCCCC#CC(=O)O`, the growth was 111%. In the case of `CC(=O)C1C(=O)C(=O)N(c2ccc(Cl)c(Cl)c2)C1=O` (configuration not stated), the growth is reported as 107%. Molecule `CC(C)OCC(CCl)OC(=O)Nc1ccccc1` (configuration not stated) has a growth of 101%. For `COc1ccc(C(=O)/C(=N/Nc2ccccc2)c2ccc(OC)cc2)cc1`, the growth was 98.1%. In the case of `Cc1cc(Nc2ccc3c(c2)OCO3)c2cc3c(cc2n1)OCO3`, the growth is reported as 22.6%. For `NC(=O)N1CCOCC1`, the growth was 105%. `CC(=O)Nc1ccc(O)c(C)c1` showed a growth of 100%. `COc1cccc2c1Cc1ccccc1-2` was tested, and the growth was 100%. For `C=COC(=O)CCOCC(CC)CCCC` (configuration not stated), the growth was 107%. `N#C/C(=C\c1ccc(C#N)cc1)C(=O)c1ccccc1` gave a growth of 106%. Work on `Cc1cccc(C)c1NC(=S)/N=C\c1c(O)[nH]c(=O)[nH]c1=O` yielded a growth of 96.3%. For `COc1ccc(C(=O)C(=O)c2ccccc2)cc1`, the growth was 90.7%. With `O=C1CSc2ccccc2N1` the growth was 109%. `Cc1c(Cl)cccc1NC(=S)NC(=O)c1ccccc1` was tested, and the growth was 90.1%. For `CC(c1ccccc1)N(C)C` (configuration not stated), the growth was 99.6%. Molecule `CCOC(=O)/C(O)=C(\C=N\C(=S)Nc1ccc(Cl)c(Cl)c1)C(=O)OCC` has a growth of 91.7%. Work on `CCC(=O)C1C(=O)c2ccccc2C1=O` yielded a growth of 110%. In the case of `CCCCCCCCCc1ccc(OC(C)=O)cc1`, the growth is reported as 103%. `Nc1ncnc(Nc2ccc(C(F)(F)F)cc2)n1` was tested, and the growth was 99.6%. `CCOP(=O)(OCC)/C(=C\N1C(=O)CC(=O)NC1=S)C(=O)OC` gave a growth of 99%. In the case of `C=CCOc1ccc(Cl)cc1Cl`, the growth is reported as 108%. `NNC(=O)N/N=C1\C(=O)N(c2nccs2)C(=O)C(=O)C1c1nc2ccccc2s1` (configuration not stated) gave a growth of 96.5%. In the case of `Cc1cc(Cl)cc(Cc2cc(Cl)cc(C)c2O)c1O`, the growth is reported as 6.88% (active). With `C=CCN1CCCC1=O` the growth was 101%. Molecule `COc1cc(C(=O)O)c(O)c(C(C)(C)C)c1` has a growth of 96.5%. Molecule `CC(=O)OCC1OC(n2cnc3c(=S)nc(N)[nH]c32)C(OC(C)=O)C1OC(C)=O` (configuration not stated) has a growth of 99.4%. Work on `CCC(=O)Oc1ccc2ccccc2c1` yielded a growth of 91.6%. `CCOC(=O)C(=O)CC(=O)c1ccccc1` gave a growth of 95%. Molecule `Cc1ccc(NCN2C(=O)c3ccccc3C2=O)c(C)n1` has a growth of 100%. With `CC(C)c1ncc([N+](=O)[O-])n1C` the growth was 114%. Molecule `O=C(O)c1c[nH]c2ccccc2c1=O` has a growth of 101%.
